Out of some 39,000 compounds screened, about 3,300 (8.5%) were called active. This is one part of a sample in which actives are shown more often than they occur.

The subject of this test is HepG2. In words: cytotoxicity call (relative viability < 0.9). To be noted: 10 µM.
As to `COc1ccc(NC(=O)N(C)C[C@H]2OCc3cnnn3CCCC(=O)N([C@H](C)CO)C[C@H]2C)c(OC)c1`, the cytotoxicity call was “inactive”. Next, `Cc1noc(C)c1NC(=O)Nc1ccc2c(c1)C(=O)N([C@H](C)CO)C[C@H](C)[C@@H](CN(C)C(=O)NC1CCCCC1)OCCCC[C@H](C)O2`: “inactive”; `C[C@H]1CN([C@@H](C)CO)C(=O)c2cc(NC(=O)Nc3ccc(C(F)(F)F)cc3)ccc2O[C@H]1CN(C)Cc1ccc(Cl)c(Cl)c1`: “active”. Take `C[C@@H]1CCCCO[C@H](CN(C)Cc2ccc(C(F)(F)F)cc2)[C@@H](C)CN([C@H](C)CO)C(=O)c2cc(NC(=O)c3ccccc3)ccc2O1`: the cytotoxicity call is “inactive”. Next, `COc1ncccc1N`: “inactive”; `NC[C@H](O)c1ccc(O)c(O)c1`: “active”; `COc1cc2ncnc(Nc3ccc(F)c(Cl)c3)c2cc1OCCCN1CCOCC1`: “active”. Regarding `C[C@H]1CN([C@@H](C)CO)C(=O)Cc2cc(NS(=O)(=O)c3ccccc3)ccc2O[C@H]1CN(C)CC1CC1`, the cytotoxicity call was “inactive”.

In the case of `CCC(=O)O[C@H]1[C@@H]2CC3=C4CC(=O)O[C@@H](c5ccoc5)[C@]4(C)CC[C@@H]3[C@@](C)(C2=O)[C@@H](CC(=O)OC)C1(C)C`, the cytotoxicity call is “inactive”. Next, `C[C@@H]1CN([C@H](C)CO)C(=O)c2cc(NS(=O)(=O)c3ccccc3)ccc2O[C@@H](C)CCCCO[C@@H]1CN(C)Cc1ccc2c(c1)OCO2`: “active”; `C[C@H](CO)N1C[C@H](C)[C@@H](CN(C)CC2CCCCC2)Oc2ccc(NC(=O)Nc3cccc4ccccc34)cc2CC1=O`: “inactive”; `O=C(CCCCCCC(=O)Nc1ccc([C@H]2O[C@@H](COc3ccccc3)C[C@H](c3ccccc3)O2)cc1)NO`: “inactive”. Next, `C[C@@H]1CN([C@@H](C)CO)C(=O)c2cc(NC(=O)Nc3ccc4c(c3)OCO4)ccc2O[C@H]1CN(C)Cc1ccc(Cl)c(Cl)c1`: “active”; `CC(=O)OCC(=O)NCCCOc1cccc(CN2CCCCC2)c1.Cl`: “inactive”. Next, `Cc1nn2cc(CN)nc2s1`: “inactive”.

Consider `COc1ccc(NC(=O)Nc2ccc3c(c2)[C@@H]2C[C@@H](CC(=O)NCc4ccccn4)O[C@H](CO)[C@@H]2O3)cc1`, for which the cytotoxicity call is “inactive”.

With `C[C@@H]1CN([C@H](C)CO)C(=O)c2cc(NS(=O)(=O)c3ccccc3)ccc2O[C@@H](C)CCCCO[C@H]1CN(C)Cc1ccc(Cl)c(Cl)c1`, the cytotoxicity call is “inactive”. With `Cc1noc(C)c1S(=O)(=O)N(C)C[C@@H]1Oc2ccc(NC(=O)NC3CCCCC3)cc2CC(=O)N([C@@H](C)CO)C[C@H]1C`, the cytotoxicity call is “inactive”. Next, `C[C@H]1CN([C@@H](C)CO)C(=O)c2cccc(NC(=O)Nc3ccc(C(F)(F)F)cc3)c2O[C@H]1CN(C)S(C)(=O)=O`: “inactive”; `C[C@@H]1CN([C@@H](C)CO)C(=O)c2cc(NC(=O)Nc3ccc(C(F)(F)F)cc3)ccc2O[C@H]1CN(C)C(=O)Nc1ccc(C(F)(F)F)cc1`: “inactive”; `C[C@@H]1CN([C@H](C)CO)C(=O)c2cc(NC(=O)Nc3ccc(F)cc3)ccc2O[C@@H](C)CCCCO[C@@H]1CN(C)Cc1ccc2c(c1)OCO2`: “inactive”. Next, `COc1ccc2c3c([nH]c2c1)[C@H](CO)N(C[C@]13CCN(CC1)C(=O)CN(C)C)S(=O)(=O)C`: “inactive”. As for `COc1ccc2c3c([nH]c2c1)[C@H](CO)N(C[C@]13CCN(CC1)Cc1cc(ccc1F)F)C(=O)Nc1ccc(cc1)F`, the cytotoxicity call is “inactive”. Next, `COc1ccc(CN(C)C[C@@H]2OCCCC[C@@H](C)Oc3ccc(NC(=O)Nc4c(C)noc4C)cc3C(=O)N([C@@H](C)CO)C[C@@H]2C)cc1`: “inactive”; `C[C@H]1CN([C@@H](C)CO)C(=O)Cc2cc(NS(=O)(=O)c3ccc(F)cc3)ccc2O[C@@H]1CN(C)Cc1ccc(-c2ccccc2)cc1`: “inactive”. Next, `O=C(C[C@@H]1CC[C@@H]2[C@H](COC[C@@H](O)CN2C(=O)c2ccc(F)cc2)O1)NCCCN1CCOCC1`: “inactive”; `Cn1nnnc1SCC(=O)NC(C)(C)C`: “inactive”.

For the compound `COCC(=O)N(C)C[C@@H]1Oc2cc(C#C[C@H](C)O)ccc2S(=O)(=O)N([C@@H](C)CO)C[C@@H]1C`, the cytotoxicity call was “inactive”. `COc1ccc(CN(C)C[C@@H]2OCCCC[C@H](C)Oc3ccc(NC(=O)C4CCCCC4)cc3C(=O)N([C@@H](C)CO)C[C@H]2C)cc1`: the cytotoxicity call was “active”. Next, `O=C(O)c1cnns1`: “inactive”; `C[C@H](CO)N1C[C@H](C)[C@H](CN(C)Cc2ccc(-c3ccccc3)cc2)Oc2c(NC(=O)Nc3ccc(F)cc3)cccc2C1=O`: “inactive”.

Regarding `CC(=O)OCC1=C(C(=O)O)N2C(=O)[C@@H](NC(=O)CSc3ccncc3)[C@H]2SC1`, the cytotoxicity call is “inactive”. Next, `C[C@@H]1CCCCO[C@@H](CN(C)Cc2ccc(Cl)c(Cl)c2)[C@@H](C)CN([C@@H](C)CO)C(=O)c2cc(NC(=O)Nc3ccc(F)cc3)ccc2O1`: “active”; `C[C@@H]1CN([C@H](C)CO)S(=O)(=O)c2ccc(C#C[C@@H](C)O)cc2O[C@H]1CN(C)C(=O)C1CCCCC1`: “inactive”; `NC(=O)[C@@]1(CCS(=O)(=O)c2ccccc2)N=C(c2ccc(OCCCO)cc2)O[C@H]1c1ccccc1`: “inactive”. Take `O=C(C=Cc1ccc(O)c(O)c1)C=C(O)C=Cc1ccc(O)c(O)c1`: the cytotoxicity call was “active”. Next, `COc1ccc(NC(=O)Nc2ccc3c(c2)C(=O)N([C@@H](C)CO)C[C@H](C)[C@H](CN(C)Cc2ccc4c(c2)OCO4)OCCCC[C@H](C)O3)cc1`: “inactive”.

For `C[C@H]1CN([C@@H](C)CO)C(=O)c2cc(NC(=O)Nc3cccc4ccccc34)ccc2O[C@@H]1CN(C)Cc1ccc(-c2ccccc2)cc1`, the cytotoxicity call is “active”. As to `C[C@@H]1CCCCO[C@H](CN(C)Cc2ccc(Cl)c(Cl)c2)[C@@H](C)CN([C@H](C)CO)C(=O)c2cc(NS(=O)(=O)c3cccs3)ccc2O1`, the cytotoxicity call was “active”.

(Values after the antibiotic and cytotoxicity screens of Wong et al. (2023).)
